# Reference: PubChem BioAssay (NCATS)
# Unmarked numbers belong to inactive results. Records with an inconclusive call do not appear. Entries that show only a call come without a potency. Active and inactive are the calls of the source. Unless noted, the call rests on the fitted dose curve; in most records, active means well fitted curve in the direction sought with a large enough effect; inconclusive means small, poorly fitted or top-dose-only effect, or another doubt; inactive means no such curve, though single readings can be large; an effect the other way counts as inactive or inconclusive.
# Legend:
# [1] = biological target: 3',5'-cyclic-AMP phosphodiesterase 4B (Homo sapiens) (UniProt Q07343); experiment: qHTS Assay for Inhibitors of PDE-IV (AID 607; active means well fitted activation curve with a large enough effect in the main read-out, with a control signal flat, not every such curve was filed as active); settings: HEK293 ACTOne CNG channel cells, membrane potential fluorescence; series mostly up to 22.9 µM
# In short: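 Live HEK293 cells with a modified cyclic nucleotide-gated (CNG) channel report intracellular cAMP via membrane-potential dye fluorescence (ex 535/em 590 nm). Endogenous PDE-IV was targeted. Compounds were tested at up to 22.9 uM final; RO 20-1724 100 uM served as control.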
# [2] = Cellular Toxicity (caspase-3) HepG2 (AID 654); settings: HepG2 caspase-3 activation, luminescence; series mostly up to 92.2 µM; further: potency means the concentration at half of the fitted maximal effect;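 on caspase-3 activation: cells exposed to compound for 16 hours before reading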
# In short: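 Cells plated 5 hr at 37 °C, compound added, incubated 16 hr at 37 °C. Caspase-Glo 3/7 reagent followed, 20 min at room temperature, then luminescence read. Activation scored as signal increase; AC50 from Hill fit.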
# [3] = Cellular Toxicity (caspase-3) Jurkat (AID 655); settings: Jurkat caspase-3 activation, luminescence, DMSO = 0%, tamoxifen = 100%; at 92.2 µM (top of the series);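 further: cells exposed to compound for 16 h at 37 °C before reading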
# In short: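 Luminescent caspase-3/7 readout (aminoluciferin substrate cleavage) in human T-cell leukemia Jurkat cells after 16 hr compound exposure. Concentration-response normalized to DMSO and 100 uM tamoxifen; AC50 by standard Hill equation.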
# [4] = Cellular Toxicity (caspase-3) HUV-EC-C (AID 656); settings: HUV-EC-C cells, caspase-3 activation (apoptosis); series mostly up to 92.2 µM; further: potency means the concentration at half of the fitted maximal effect
# In short: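 Luminescent caspase-3/7 activation (aminoluciferin substrate cleavage) in HUV-EC-C cells after 16 hr compound exposure, 37°C. Signal normalized to DMSO basal and 100 uM tamoxifen as 100%; AC50 from concentration-response fitted with the Hill equation.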
# [5] = Cellular Toxicity (caspase-3) SHSY5Y (AID 657); settings: SH-SY5Y caspase-3 activation, DMSO zero, 10 µM staurosporine = 100%; series mostly up to 91.7 µM;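 further: cells exposed to compound for 16 hours at 37 °C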
# In short: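 Luminescent caspase-3/7 readout (aminoluciferin release) in SH-SY5Y cells after 16 h compound exposure in complete medium. Activity scaled between DMSO basal and 10 uM staurosporine as 100%; concentration-response fitted to Hill equation for AC50.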
# [6] = Cellular Toxicity (caspase-3) BJ (AID 658); settings: BJ fibroblasts, luminescence, normalized: DMSO 0%, staurosporine 100%; series mostly up to 91.7 µM;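 further: cells exposed to compound for 16 hours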
# In short: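 Luminescent aminoluciferin-substrate cleavage reports caspase 3/7 activity in normal human BJ fibroblasts after 16 hr compound exposure at 37 °C. Normalized to DMSO (basal) and 10 uM staurosporine (100%); AC50 from Hill fit of concentration-response.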
# [7] = Cellular Toxicity (caspase-3) Mesangial (AID 660); settings: mesangial cells, normalized: DMSO 0%, 100 µM tamoxifen 100%; at 91.7 µM (top of the series);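 further: combined caspase 3 and 7 activity read by Caspase-Glo luminescence; cells exposed to compound for 16 h before the caspase read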
# In short: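 Mesangial cells, 1000/well, 5 h settle at 37 °C; compound 16 h, 37 °C; Caspase-Glo 3/7 reagent 20 min RT; luminescence. Norm.: DMSO = 0%, tamoxifen 100 uM = 100%. AC50, Hill fit.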
# [8] = Cellular Toxicity (caspase-3) SK-N-SH (AID 661); settings: SK-N-SH caspase-3 activation, qHTS; series mostly up to 91.7 µM;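 further: cells exposed to compound for 16 hours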; further: potency means the concentration at half of the fitted maximal effect
# In short: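 Human neuroblastoma SK-N-SH, 1500 cells/well, 5 hr pre-incubation, then compound 16 hr, 37 °C. Caspase-Glo 3/7 reagent, 1 hr RT, luminescence. Norm. to DMSO/10 uM staurosporine; Hill-fit AC50.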
# [9] = Cellular Toxicity (caspase-3) H-4-II-E (AID 663); settings: H-4-II-E rat hepatoma, scaled: DMSO 0%, 100 µM tamoxifen 100%; at 92.2 µM (top of the series);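 further: cells exposed to compound for 16 hr before readout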
# In short: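 Luminescence from caspase-cleaved aminoluciferin substrate, read 20 min after reagent addition, reports caspase 3/7 activation in rat H-4-II-E cells after 16 hr compound exposure. Normalized to DMSO (basal) and 100 uM tamoxifen (100%); AC50 from Hill fits.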
# [10] = Cellular Toxicity (caspase-3) Hek293 (AID 664); settings: HEK293 caspase-3 activation; caspase-3 activation: at 92.2 µM (top of the series), DMSO = 0%, 100 µM tamoxifen = 100%;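 further: cells exposed to compound for 16 h at 37 °C before readout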; further: potency means the concentration at half of the fitted maximal effect
# In short: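 Cells plated, 5 hr at 37 °C; compounds added; 16 hr at 37 °C; Caspase-Glo 3/7 reagent, 20 min RT; luminescence read. Activation expressed relative to DMSO and 100 uM tamoxifen, AC50 by Hill model.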
# Chain of 3',5'-cyclic-AMP phosphodiesterase 4B (Homo sapiens) (Q07343 whole entry, looked up): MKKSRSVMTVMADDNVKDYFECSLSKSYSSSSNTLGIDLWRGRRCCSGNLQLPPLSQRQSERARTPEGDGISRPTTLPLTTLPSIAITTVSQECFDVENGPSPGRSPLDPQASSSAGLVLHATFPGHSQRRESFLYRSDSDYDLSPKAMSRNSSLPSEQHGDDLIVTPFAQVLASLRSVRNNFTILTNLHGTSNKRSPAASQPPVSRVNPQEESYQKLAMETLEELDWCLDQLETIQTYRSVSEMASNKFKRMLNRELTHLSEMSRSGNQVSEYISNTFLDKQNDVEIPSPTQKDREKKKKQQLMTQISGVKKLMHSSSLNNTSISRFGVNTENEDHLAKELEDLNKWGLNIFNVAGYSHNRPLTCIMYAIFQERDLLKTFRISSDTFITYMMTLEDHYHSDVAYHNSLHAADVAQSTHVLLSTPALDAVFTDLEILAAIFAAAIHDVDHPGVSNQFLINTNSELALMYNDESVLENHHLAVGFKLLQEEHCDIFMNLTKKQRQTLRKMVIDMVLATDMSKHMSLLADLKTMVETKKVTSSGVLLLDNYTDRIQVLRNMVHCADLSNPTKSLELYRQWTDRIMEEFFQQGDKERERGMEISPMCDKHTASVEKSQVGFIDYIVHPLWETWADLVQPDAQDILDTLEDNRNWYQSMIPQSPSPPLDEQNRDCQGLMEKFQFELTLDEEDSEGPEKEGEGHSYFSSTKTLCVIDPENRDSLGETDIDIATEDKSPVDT
smiles,measurement,setting,value
O=c1cc(-c2ccc(O)cc2)oc2cc(O)cc(O)c12,outcome,[1],inactive
same,Potency,[2],inactive
same,caspase-3 activation,[3],8.24%
same,Potency,[4],inactive
same,outcome,[5],inactive
same,outcome,[6],inactive
same,caspase-3 activation,[7],-2.47%
same,Potency,[8],inactive
same,caspase-3 activation,[9],9.21%
same,Potency,[10],inactive
CCCCC1C(=O)N(c2ccccc2)N(c2ccccc2)C1=O,outcome,[1],inactive
same,Potency,[2],inactive
same,caspase-3 activation,[3],0.354%
same,Potency,[4],inactive
same,outcome,[5],inactive
same,outcome,[6],inactive
same,caspase-3 activation,[7],0.46%
same,Potency,[8],inactive
same,caspase-3 activation,[9],0.827%
same,Potency,[10],inactive
CCCNC(=O)NS(=O)(=O)c1ccc(Cl)cc1,outcome,[1],inactive
same,Potency,[2],inactive
same,caspase-3 activation,[3],-0.0991%
same,Potency,[4],inactive
same,outcome,[5],inactive
same,outcome,[6],inactive
same,caspase-3 activation,[7],-0.968%
same,Potency,[8],inactive
same,caspase-3 activation,[9],-0.479%
same,Potency,[10],inactive
COc1ccccc1N1CCN(CCCNc2cc(=O)n(C)c(=O)n2C)CC1,outcome,[1],inactive
C[C@@H](O)[C@H]1C(=O)N2C(C(=O)O)=C(S[C@@H]3CN[C@H](C(=O)N(C)C)C3)[C@H](C)[C@H]12,outcome,[1],inactive
CC1=C(/C=C/C(C)=C/C=C/C(C)=C/C(=O)Nc2ccc(O)cc2)C(C)(C)CCC1,Potency,[2],31.6 µM (active)
same,caspase-3 activation,[3],-0.319% (active)
same,Potency,[4],31.6 µM (active)
same,caspase-3 activation,[7],91% (active)
same,Potency,[8],31.6 µM (active)
same,caspase-3 activation,[9],91.2% (active)
same,Potency,[10],31.6 µM (active)
CCN(CC)C(=O)c1ccc(O)c(OC)c1,outcome,[1],inactive
C[N+](C)(C)CC(=O)O,outcome,[1],inactive
CCCCCCCCCCCC1=C(O)C(=O)C=C(O)C1=O,outcome,[1],inactive
CCN1CCC[C@H]1CNC(=O)c1cc(S(N)(=O)=O)ccc1OC,outcome,[1],inactive
COc1cccc(-c2cc(=O)c3ccccc3o2)c1N,outcome,[1],inactive
CCN(CC)CCOC(=O)c1ccc(N)cc1,outcome,[1],inactive
CC/C(=C(\c1ccccc1)c1ccc(OCCN(C)C)cc1)c1ccccc1,Potency,[2],50.1 µM (active)
same,Potency,[4],63.1 µM (active)
same,caspase-3 activation,[10],147% (active)
O=C1NCC2(CCN(CCc3ccccc3)CC2)O1,outcome,[1],inactive
COCCCCC(=NOCCN)c1ccc(C(F)(F)F)cc1,outcome,[1],inactive
c1cc(-c2sc(-c3ccncc3)c(-c3ccncc3)c2-c2ccncc2)ccn1,outcome,[1],inactive
CCN(CC)CCNC(=O)c1ccc(N)cc1,outcome,[1],inactive
O=c1cc(-c2ccccc2)oc2cc(O)cc(O)c12,outcome,[1],inactive
O=c1cc(-c2ccccc2)oc2cc(O)c(O)c(O)c12,outcome,[1],inactive
O=C(O)CCc1nc(-c2ccccc2)c(-c2ccccc2)o1,outcome,[1],inactive
O=c1c(O)c(-c2ccc(O)cc2)oc2cc(O)cc(O)c12,outcome,[1],inactive
same,Potency,[2],inactive
same,caspase-3 activation,[3],1.17%
same,Potency,[4],inactive
same,outcome,[5],inactive
same,outcome,[6],inactive
same,caspase-3 activation,[7],-0.85%
same,Potency,[8],inactive
same,Potency,[10],inactive
COc1ccc2c3c1OC1C[C@@H](O)C=C[C@@]31CCN(C)C2 (some centres not stated),outcome,[1],inactive
O=c1[nH]cnc2c1ncn2[C@H]1CC[C@@H](CO)O1,Potency,[2],inactive
same,caspase-3 activation,[3],3.7%
same,Potency,[4],inactive
same,outcome,[5],inactive
same,outcome,[6],inactive
same,caspase-3 activation,[7],-0.684%
same,Potency,[8],inactive
same,caspase-3 activation,[9],0.398%
same,Potency,[10],inactive
CC(=O)c1ccc(S(=O)(=O)NC(=O)NC2CCCCC2)cc1,outcome,[1],inactive
same,Potency,[2],inactive
same,caspase-3 activation,[3],0.00348%
same,Potency,[4],inactive
same,outcome,[5],inactive
same,outcome,[6],inactive
same,caspase-3 activation,[7],0.0312%
same,Potency,[8],inactive
same,caspase-3 activation,[9],1.08%
same,Potency,[10],inactive
CCn1cc(C(=O)O)c(=O)c2ccc(C)nc21,Potency,[2],inactive
same,caspase-3 activation,[3],0.304%
same,Potency,[4],inactive
same,outcome,[5],inactive
same,outcome,[6],inactive
same,caspase-3 activation,[7],-0.0498%
same,Potency,[8],inactive
same,caspase-3 activation,[9],-0.698%
same,Potency,[10],inactive
CC(=O)O[C@]1(C(C)=O)CC[C@H]2[C@@H]3C=C(Cl)C4=CC(=O)[C@@H]5C[C@@H]5[C@]4(C)[C@H]3CC[C@@]21C,Potency,[2],inactive
same,caspase-3 activation,[3],11.6%
same,Potency,[4],inactive
same,outcome,[5],inactive
same,outcome,[6],inactive
same,caspase-3 activation,[7],-0.0763%
same,Potency,[8],inactive
same,caspase-3 activation,[9],0.0575%
same,Potency,[10],inactive
O=C1NC(=O)C(c2ccccc2)(c2ccccc2)N1,outcome,[1],inactive
same,Potency,[2],inactive
same,caspase-3 activation,[3],1.33%
same,Potency,[4],inactive
same,outcome,[5],inactive
same,outcome,[6],inactive
same,caspase-3 activation,[7],0.351%
same,Potency,[8],inactive
same,caspase-3 activation,[9],0.679%
same,Potency,[10],inactive
Clc1ccc(Cn2c(CN3CCCC3)nc3ccccc32)cc1,outcome,[1],inactive
O=C1C[C@@H](c2ccc(O)cc2)Oc2cc(O)cc(O)c21,outcome,[1],inactive
CN(C)CCC(c1ccccc1)c1ccccn1 (configuration not stated),Potency,[2],inactive
same,caspase-3 activation,[3],1.03%
same,Potency,[4],inactive
same,outcome,[5],inactive
same,outcome,[6],inactive
same,caspase-3 activation,[7],0.331%
same,Potency,[8],inactive
same,caspase-3 activation,[9],1.53%
same,Potency,[10],inactive
O=C(O)c1cc(O)c2c(c1)C(=O)c1cccc(O)c1C2=O,Potency,[2],inactive
same,caspase-3 activation,[3],-6.3%
same,Potency,[4],inactive
same,outcome,[5],inactive
same,outcome,[6],inactive
same,caspase-3 activation,[7],-1.07%
same,Potency,[8],inactive
same,caspase-3 activation,[9],1.57%
same,Potency,[10],inactive
